Reference: PubChem BioAssay (NCATS)
Inconclusive results are not listed. Active and inactive are the calls of the source. Unless noted, the call rests on the fitted dose curve; in most records, active means well fitted cell-killing curve with a large enough effect; inconclusive means small, poorly fitted or top-dose-only effect; inactive means flat fitted curve, though single readings scatter.

Assays:
[1] = Cell Viability - LYMP2-025 (AID 976);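 further: series mostly up to about 92 µM; plate controls were DMSO only for no effect and tetraoctylammonium bromide control for full effect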
Summary of the method: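 Acute cytotoxicity is scored as a concentration-dependent fall in intracellular ATP, measured by luciferase luminescence, in human lymphoblastoid LYMP2-025 cells exposed to compound for 24 hours at 37 C. AC50 values come from standard Hill fits.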

[2] = Cell Viability - LYMP2-002 (AID 977);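 further: series mostly up to about 92 µM; compound exposure lasted 24 h at 37 °C; plate controls were DMSO only for no effect and 92 µM tetraoctylammonium bromide for full effect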
Summary of the method: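 Human lymphoblastoid cells (2500/well) in complete medium were preincubated 5 hr at 37 C, then exposed to compounds for 24 hr at 37 C. Intracellular ATP was read by CellTiter-Glo luminescence; AC50 came from Hill-equation concentration-response fits.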

[3] = Cell Viability - LYMP2-006 (AID 978); further: series mostly up to about 92 µM; on the % scale 0 is the no-effect control and ±100 the full control effect; nearly all actives have a fitted effect of over 60% in size
Summary of the method: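 Human lymphoblastoid cells, 2500 per well, were preincubated 5 hr at 37 C, then exposed to compounds for 24 hr at 37 C in complete medium. Viability was read as intracellular ATP by CellTiter-Glo luminescence; AC50 from Hill-equation fits of qHTS concentration-response data.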

[4] = Cell Viability - LYMP2-007 (AID 979);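 further: cells exposed to compound for 24 h before reading; 0% = DMSO only and the negative end = 92 µM tetraoctylammonium bromide; nearly all actives have a fitted effect of over 60% in size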
Summary of the method: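 Cells are seeded at 2500 per well and rested 5 hr. Compounds are then added over a concentration series for 24 hr at 37 C. CellTiter-Glo is added for 30 min at room temperature before luminescence reading.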

[5] = Cell Viability - LYMP2-010 (AID 981); further: on the % scale 0 is the no-effect control and ±100 the full control effect; nearly all actives have a fitted effect of over 55% in size
Summary of the method: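 Steps: seed 2500 LYMP2-010 cells per well; incubate 5 hr at 37 C; add compound; incubate 24 hr at 37 C; add CellTiter-Glo, wait 30 min at room temperature; read luminescence. Concentration-response fitted to Hill equation for AC50.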

[6] = Cell Viability - LYMP2-012 (AID 982);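 further: cellular ATP by luciferase luminescence where a drop means cytotoxicity; cells exposed to compound for one day before reading; 0% = DMSO only and full loss = 92 µM tetraoctylammonium bromide; nearly all actives have a fitted effect of over 55% in size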
[7] = Cell Viability - LYMP2-014 (AID 983);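 further: series mostly up to about 92 µM; plate controls were DMSO only for no effect and 92 µM tetraoctylammonium bromide for full effect; nearly all actives have a fitted effect of over 50% in size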
Summary of the method: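 Cells are plated at 2500/well and left 5 hr at 37 C. Compounds are added across a concentration range and incubated 24 hr at 37 C in complete medium. CellTiter-Glo is added, and luminescence is read after 30 min at room temperature.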

[8] = Cell Viability - LYMP2-018 (AID 985);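 further: compound exposure lasted 24 hr at 37 °C; plate controls were DMSO only for no effect and tetraoctylammonium bromide at 92 µM for full effect; nearly all actives have a fitted effect of over 50% in size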
Summary of the method: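 Seed 2500 lymphoblastoid cells per well, incubate 5 hr at 37 C, add compound and incubate 24 hr at 37 C, add CellTiter-Glo, wait 30 min at room temperature, then read luminescence.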

[9] = Cell Viability - LYMP2-020 (AID 986);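 further: series mostly up to about 92 µM; plate controls were DMSO only for no effect and tetraoctylammonium bromide at 92 µM for full effect; nearly all actives have a fitted effect of over 55% in size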
Summary of the method: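 Seed 2500 cells per well and incubate 5 hr at 37 C. Add compounds at a concentration series and incubate 24 hr at 37 C. Add CellTiter-Glo, wait 30 min at RT, read luminescence, and fit a Hill curve for AC50.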

[10] = Cell Viability - LYMP2-024 (AID 988);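 further: plate controls were DMSO only for no effect and 92 µM tetraoctylammonium bromide for full effect; nearly all actives have a fitted effect of over 60% in size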
Summary of the method: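 qHTS cytotoxicity, human lymphoblastoid line, complete medium; 24 h cpd treatment, 37 C; CellTiter-Glo ATP luminescence readout; tetraoctylammonium bromide positive control; AC50 via Hill fit.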

[11] = Cell Viability - LYMP2-026 (AID 989); further: on the % scale 0 is the no-effect control and ±100 the full control effect; nearly all actives have a fitted effect of over 50% in size
Summary of the method: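 Cells are seeded at 2500 per well and held 5 hr at 37 C. Compounds are added in concentration series for 24 hr, then CellTiter-Glo reagent is applied and luminescence read.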

[12] = Cell Viability - LYMP1-002 - Assay at 24 hr (AID 993); further: on the % scale 0 is the no-effect control and ±100 the full control effect
Summary of the method: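 Acute toxicity is measured as concentration-dependent loss of cellular ATP in a human lymphoblastoid line (Coriell LYMP1-002) after 24 h treatment in complete medium. ATP is quantified by luciferase luminescence and AC50 derived by Hill modelling.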

[13] = Cell Viability - LYMP1-002 - Assay at 40 hr (AID 994);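 further: 0% = DMSO only and full inhibition = 92 µM tetraoctylammonium bromide; nearly all actives have a fitted effect of over 60% in size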
Summary of the method: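 Cells are plated at 2500 per well and rested 5 hr at 37 C. Compounds are added and incubated 40 hr at 37 C. CellTiter-Glo reagent is added for 30 min at room temperature before luminescence is read.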

[14] = qHTS Assay for Identification of Small Molecule Inducers of Hypoxia Response (AID 2120; active means well fitted curve in the direction sought with a large enough effect in the signal ratio, with a control signal flat, not every such curve was filed as active; the % refers to the signal ratio; further: 0% is about no effect)
Summary of the method: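 Cell-based qHTS for reporter induction: hypoxia response element controlled beta-lactamase in ME-180 cells. Compounds incubated 17 h at 37 degrees C; activity from blue/green (460/530 nm) ratio, inducers ranked by AC50.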

[15] = target: Estrogen receptor (Homo sapiens) (UniProt P03372); experiment: qHTS assay for small molecule antagonists of estrogen receptor alpha signaling (AID 588513; active means well fitted curve in the direction sought with a large enough effect in the signal ratio, with a control signal flat, not every such curve was filed as active; the % refers to the signal ratio; further: on the % scale 0 is the no-effect control and ±100 the full control effect)
Summary of the method: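 ER-alpha-UAS-bla GripTite HEK 293 cells in medium with 2% charcoal/dextran-treated FBS were preincubated 4 h at 37 C, dosed with compound (1:2 titration), stimulated with 0.5nM 17-beta-estradiol for 18 h, then read by CCF4 beta-lactamase fluorescence.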

[16] = target: Estrogen receptor (Homo sapiens) (UniProt P03372); experiment: qHTS assay for small molecule agonists of estrogen receptor alpha signaling (AID 588514; calls by dose curve;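 further: 0% = vehicle only and 100% = reference agonist; nearly all actives have a fitted effect of over 70% in size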)
Summary of the method: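 Efficacy is expressed against 20 nM 17-beta-estradiol (100%) and DMSO basal (0%); EC50 from Hill equation. Assay: beta-lactamase reporter in ER-alpha-UAS-bla HEK 293 cells, 18 h compound incubation, CCF4 detection.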

[17] = target: Bile acid receptor (Homo sapiens) (UniProt Q96RI1); experiment: qHTS assay for small molecule antagonists of farnesoid X receptor signaling (AID 588526; calls by dose curve; further: on the % scale 0 is the no-effect control and ±100 the full control effect)
Summary of the method: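 Beta-lactamase reporter antagonist mode: HEK293T FXR-UAS-bla cells, titrated compound, CDCA stimulation, 16 h 37 C, CCF4 dye 2 h RT. Data normalized to CDCA 50 uM and DMSO; Hill-fit IC50.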

[18] = target: Bile acid receptor (Homo sapiens) (UniProt Q96RI1); experiment: qHTS assay for small molecule agonists of farnesoid X receptor signaling (AID 588527; calls by dose curve;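 further: series mostly up to about 77 µM; 0% = vehicle basal and 100% = reference agonist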); conditions: HEK293T FXR-UAS-bla, beta-lactamase ratio, 16 h; activation: active compounds read high
Summary of the method: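 Agonist-mode beta-lactamase reporter in GeneBLAzer FXR-UAS-bla HEK293T cells, titration up to 92 uM, 16 h exposure at 37 C, CCF4 fluorescence. Response scaled to DMSO (0%) and 100 uM chenodeoxycholic acid (100%), then Hill-fitted for EC50 and efficacy.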

[19] = target: Glucocorticoid receptor (Homo sapiens) (UniProt P04150); experiment: qHTS assay for small molecule agonists of glucocorticoid receptor signaling (AID 588532; active means well fitted curve in the direction sought with a large enough effect in the signal ratio, with a control signal flat; the % refers to the signal ratio;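 further: 100% = dexamethasone at 0.1 µM and 0% = DMSO only wells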); conditions: HeLa MMTV-bla, beta-lactamase ratio, agonist, 18 h; active compounds read high; percent of dexamethasone control, DMSO zero
Summary of the method: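 Using MMTV-bla HeLa cells in medium with 1% stripped FBS and 25 mM HEPES, compounds were titrated and incubated overnight-length (18 h). Beta-lactamase cleavage of CCF4 was quantified by dual-emission fluorescence.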

[20] = target: Glucocorticoid receptor (Homo sapiens) (UniProt P04150); experiment: qHTS assay for small molecule antagonists of glucocorticoid receptor signaling (AID 588533; active means well fitted inhibition curve with a large enough effect in the signal ratio, with a control signal flat, not every such curve was filed as active; the % refers to the signal ratio;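 further: cells stimulated with 2 nM dexamethasone as agonist; on the % scale 0 is the no-effect control and ±100 the full control effect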)
Summary of the method: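 Antagonist-mode qHTS: compound titrations added to GRE-bla HeLa cells, then dexamethasone 2 nM final; 18 h, 37 C. CCF4 FRET fluorescence normalized to dexamethasone and DMSO; IC50 from Hill fit.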

[21] = target: Peroxisome proliferator-activated receptor delta (Homo sapiens) (UniProt Q03181); experiment: qHTS assay for small molecule agonists of peroxisome proliferator-activated receptor delta signaling (AID 588534; calls by dose curve;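 further: 0% = DMSO basal wells and 100% = positive control agonist at 10 µM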)
Summary of the method: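 Agonist-mode qHTS; reporter cells, 5 hrs 37 C pre-incubation; compound titration, 18 hrs 37 C; CCF4 dye, 2 hrs RT; fluorescence read. EC50/efficacy via Hill fit.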

[22] = target: Vitamin D3 receptor (Homo sapiens) (UniProt P11473); experiment: qHTS assay for small molecule antagonists of vitamin D receptor signaling (AID 588541; calls by dose curve)
Summary of the method: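 Antagonist-mode beta-lactamase reporter assay: HEK293T VDR-UAS-bla cells were exposed to titrated compound alongside 1-alpha,25-dihydroxyvitamin D3 at 3 nM final for 16 h. Values were normalized to the 50 nM agonist control and DMSO basal, with IC50 and efficacy from Hill equation fits.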

[23] = target: Vitamin D3 receptor (Homo sapiens) (UniProt P11473); experiment: qHTS assay for small molecule agonists of vitamin D receptor signaling (AID 588543; calls by dose curve;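 further: 0% = DMSO basal and 100% = reference agonist control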)
Summary of the method: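 GeneBLAzer VDR-UAS-bla HEK293T cells in 2% charcoal-stripped FBS medium were dosed with compound titrations for 16 h at 37 °C; CCF4 β-lactamase readout (405 nm ex, 460/530 nm em). EC50 and efficacy from Hill fits, normalized to 50 nM calcitriol (100%) and DMSO (0%).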

Estrogen receptor (Homo sapiens), sequence (P03372 whole entry, looked up): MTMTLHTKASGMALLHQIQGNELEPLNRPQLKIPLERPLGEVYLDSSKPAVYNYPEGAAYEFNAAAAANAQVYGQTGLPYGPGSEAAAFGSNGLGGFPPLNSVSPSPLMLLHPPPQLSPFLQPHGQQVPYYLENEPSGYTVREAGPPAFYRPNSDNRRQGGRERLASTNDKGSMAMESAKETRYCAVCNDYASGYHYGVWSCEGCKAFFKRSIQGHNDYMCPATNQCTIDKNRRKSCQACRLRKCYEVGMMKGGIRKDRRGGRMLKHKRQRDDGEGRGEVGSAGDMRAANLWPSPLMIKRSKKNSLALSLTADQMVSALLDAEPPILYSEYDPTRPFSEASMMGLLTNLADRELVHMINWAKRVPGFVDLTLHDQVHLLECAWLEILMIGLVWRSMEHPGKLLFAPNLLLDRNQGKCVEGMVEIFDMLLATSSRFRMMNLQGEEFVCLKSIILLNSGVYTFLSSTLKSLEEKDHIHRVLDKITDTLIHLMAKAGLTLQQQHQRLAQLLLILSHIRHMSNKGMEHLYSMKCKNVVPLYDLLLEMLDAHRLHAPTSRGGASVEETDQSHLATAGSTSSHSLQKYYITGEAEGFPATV
Bile acid receptor (Homo sapiens), sequence (Q96RI1 whole entry, looked up): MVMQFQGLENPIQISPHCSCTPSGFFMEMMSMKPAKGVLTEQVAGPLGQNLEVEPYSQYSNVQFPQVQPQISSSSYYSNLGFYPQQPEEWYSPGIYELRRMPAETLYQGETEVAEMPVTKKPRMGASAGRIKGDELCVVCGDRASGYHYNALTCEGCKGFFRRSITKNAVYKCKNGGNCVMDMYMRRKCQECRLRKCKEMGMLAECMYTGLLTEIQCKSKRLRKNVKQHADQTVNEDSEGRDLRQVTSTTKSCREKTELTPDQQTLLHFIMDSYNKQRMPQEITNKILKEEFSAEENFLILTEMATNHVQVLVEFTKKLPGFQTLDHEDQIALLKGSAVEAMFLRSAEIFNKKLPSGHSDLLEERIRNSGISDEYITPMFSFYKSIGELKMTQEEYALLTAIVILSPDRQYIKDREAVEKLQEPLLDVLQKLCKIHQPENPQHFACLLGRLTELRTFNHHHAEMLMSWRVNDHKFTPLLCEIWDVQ
Vitamin D3 receptor (Homo sapiens), sequence (P11473 whole entry, looked up): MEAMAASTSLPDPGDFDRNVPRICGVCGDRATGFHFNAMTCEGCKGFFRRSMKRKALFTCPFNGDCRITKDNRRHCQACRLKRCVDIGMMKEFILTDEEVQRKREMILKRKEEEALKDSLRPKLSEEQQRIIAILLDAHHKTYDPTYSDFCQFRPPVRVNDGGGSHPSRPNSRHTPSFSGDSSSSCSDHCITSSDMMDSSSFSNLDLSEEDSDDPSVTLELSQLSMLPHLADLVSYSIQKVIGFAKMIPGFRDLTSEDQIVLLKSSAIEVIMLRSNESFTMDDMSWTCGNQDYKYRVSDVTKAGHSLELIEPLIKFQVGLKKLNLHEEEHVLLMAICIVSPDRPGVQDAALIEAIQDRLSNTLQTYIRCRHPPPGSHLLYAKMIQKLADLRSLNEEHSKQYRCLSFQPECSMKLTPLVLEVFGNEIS
Glucocorticoid receptor (Homo sapiens), sequence (P04150 whole entry, looked up): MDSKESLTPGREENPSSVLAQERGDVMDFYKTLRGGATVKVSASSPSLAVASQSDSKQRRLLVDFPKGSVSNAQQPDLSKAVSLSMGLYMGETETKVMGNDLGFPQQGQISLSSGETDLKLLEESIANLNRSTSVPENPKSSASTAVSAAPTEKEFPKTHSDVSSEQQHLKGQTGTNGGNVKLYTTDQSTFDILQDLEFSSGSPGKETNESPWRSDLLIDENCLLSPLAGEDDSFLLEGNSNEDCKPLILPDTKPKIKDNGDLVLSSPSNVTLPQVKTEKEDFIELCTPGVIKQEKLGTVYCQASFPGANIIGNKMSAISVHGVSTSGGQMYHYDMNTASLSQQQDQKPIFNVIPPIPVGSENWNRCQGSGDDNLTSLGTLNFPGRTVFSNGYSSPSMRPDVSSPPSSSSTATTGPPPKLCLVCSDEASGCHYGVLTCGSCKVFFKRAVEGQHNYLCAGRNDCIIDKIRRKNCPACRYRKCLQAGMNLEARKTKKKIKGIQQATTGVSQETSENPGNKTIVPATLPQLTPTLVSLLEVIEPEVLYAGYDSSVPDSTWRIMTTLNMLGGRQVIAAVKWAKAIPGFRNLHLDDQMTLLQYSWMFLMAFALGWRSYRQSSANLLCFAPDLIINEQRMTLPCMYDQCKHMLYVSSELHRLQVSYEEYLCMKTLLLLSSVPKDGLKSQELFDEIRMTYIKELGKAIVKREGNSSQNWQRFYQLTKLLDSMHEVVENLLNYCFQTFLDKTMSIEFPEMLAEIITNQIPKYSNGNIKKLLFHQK
Peroxisome proliferator-activated receptor delta (Homo sapiens), sequence (Q03181 whole entry, looked up): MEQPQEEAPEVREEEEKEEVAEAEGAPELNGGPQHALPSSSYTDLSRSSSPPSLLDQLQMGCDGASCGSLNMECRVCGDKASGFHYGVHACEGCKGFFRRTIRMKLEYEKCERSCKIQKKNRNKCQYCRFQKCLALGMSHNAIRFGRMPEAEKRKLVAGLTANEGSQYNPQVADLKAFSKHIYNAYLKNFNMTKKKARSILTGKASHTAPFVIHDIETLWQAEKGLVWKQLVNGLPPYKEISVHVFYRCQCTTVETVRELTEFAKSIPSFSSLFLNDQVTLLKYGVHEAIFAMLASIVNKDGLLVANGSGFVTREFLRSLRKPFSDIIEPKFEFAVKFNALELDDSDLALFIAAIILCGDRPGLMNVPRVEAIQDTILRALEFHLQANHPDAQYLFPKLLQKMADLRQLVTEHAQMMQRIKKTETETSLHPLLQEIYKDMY

CCOC(=O)c1ccccc1N
inactive: outcome [1] | outcome [2] | outcome [3] | outcome [4] | Potency [5] | outcome [6] | outcome [7] | outcome [8] | outcome [9] | outcome [10] | outcome [11] | outcome [12] | Potency [13] | outcome [14] | Potency [15] | Potency [16] | Potency [17] | activation [18] -0.579% | activation [19] 0.622% | Potency [20] | Potency [21] | outcome [22] | Potency [23]
